Assay results as given in PubChem BioAssay (NCI).
The panel holds about 83,000 compounds, 20% with a hit somewhere; the sample as a whole holds those more often.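 The endpoint reported here, percent growth, reads 100 for growth as untreated, 0 for no net growth and -100 for all cells dead.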 Unmarked numbers belong to inactive results. Activity calls are given as the source filed them. How the source made its calls: active means growth percent below 10; inactive means the rest.

Key:
Assay in all cases: NCI-60 one-dose screen, 48 h (100 = growth as untreated, 0 = no growth, -100 = all killed)
Conditions in all cases: 10 µM unless noted
[1] = system: DU-145 prostate
[2] = system: K-562 leukemia
[3] = system: MALME-3M melanoma
[4] = system: MDA-MB-231 breast
[5] = system: RXF 393 renal
[6] = system: SF-268 CNS
[7] = system: SF-295 CNS
[8] = system: SF-539 CNS
[9] = system: UACC-257 melanoma
[10] = system: M14 melanoma

SMILES | growth [1] | growth [2] | growth [3] | growth [4] | growth [5] | growth [6] | growth [7] | growth [8] | growth [9] | growth [10]
CCCS(=O)(=O)N1CCCC(C(=O)Nc2nc3ccc(NC(=O)c4ccc(F)c(OC)c4F)cc3s2)C1 (stereo not given) | 72.7% | 27.6% | 52.7% | 62.9% | 8.45% (active) | 56.9% | 23% | 47.2% | 25.2% | 56.7%
COc1c(F)ccc(C(=O)Nc2ccc3nc(NC(=O)C4CCCN(S(=O)(=O)c5ccc(Br)s5)C4)sc3c2)c1F (stereo not given) | 88% | 68.9% | 88.9% | 81.6% | 36.1% | 64.1% | 69.3% | 78% | 88.7% | 89.7%
COc1ccc2c(c1)c(-c1cc(N)n3nc(-c4cn(C)c5ccccc45)cc3n1)cn2C | -58% (active) | 2.2% (active) | -76.5% (active) | -53.8% (active) | -82.2% (active) | -56.5% (active) | -73.3% (active) | -87.6% (active) | -67.8% (active) | -83% (active)
CCOC(=O)C1=C(N)N(c2ccccc2)C2=C(C(=O)CC(C)(C)C2)C1c1ccc([N+](=O)[O-])cc1 (stereo not given) | 106% | 83.7% | 120% | 97.4% | 101% | 106% | 96.2% | 94.3% | 112% | 99.5%
CC(=O)OC[C@@]1(C)C2CC[C@]3(C)C(CC=C4C5CC(C)(C)CC[C@]5(C(=O)Nc5ccc(C)cc5)CC[C@]43C)[C@@]2(C)C[C@@H](OC(C)=O)[C@@H]1OC(C)=O (stereo not given in full) | 49% | 21.6% | 60.6% | 66.1% | 82.2% | 57.4% | 31.2% | 43.1% | 23.9% | 51.9%
CC12CC[C@@H]3[C@]4(C)COC(c5cn[nH]c5-c5ccc(Cl)cc5)O[C@@H]4CC[C@@]3(C)[C@@H]1CC(C1=CCOC1=O)O2 (stereo not given in full) | 61.6% | 24.9% | 58% | 52.1% | 5.04% (active) | 60.3% | 43.8% | 51.2% | 46.7% | 30.9%
Cc1ccc(NC(=O)CN2CCN(c3ncnc4c3cnn4-c3ccccc3)CC2)cc1 | 92.5% | 59.8% | 90.8% | 80.6% | 86.7% | 80.7% | 116% | 84.6% | 92.8% | 100%
CC(C)Sc1nc(NCCc2c[nH]c3ccccc23)c(C#N)c(-c2ccccc2)n1 | 42.5% | 8.87% (active) | 55.8% | -17.3% (active) | -27.6% (active) | 45% | -14.3% (active) | 40.8% | 86.4% | 42.7%
COc1cccc(-c2nc(Nc3ccc(S(N)(=O)=O)cc3)c3ccccc3n2)c1 | 29.4% | 10.3% | 37.9% | 13.3% | 12.5% | 33.7% | 2.4% (active) | 11.9% | 68.4% | 38.7%
CCCSc1nc(NCCc2c[nH]c3ccccc23)c(C#N)c(-c2ccc(F)cc2)n1 | 63.7% | 27.7% | 75.4% | 29.2% | 24.8% | 53.8% | 41.2% | 44.7% | 74.6% | 75.5%
CN(C)CCn1c2ccccc2c2nc3cc(C(F)(F)F)ccc3nc21 | 31.4% | 19.3% | 25.9% | 37.2% | 42.7% | 52.4% | 27.9% | 26.3% | 45.1% | 40.7%
Cn1cc(-c2nnc(N)nc2-c2c[nH]c3ccc(F)cc23)c2cccnc21 | 80.2% | 15.7% | 44.8% | 51.6% | 65.4% | 61% | 25.6% | 47.2% | 72.7% | 21.6%
COc1cc2c(c(OC)c1OC)C(=O)CC(c1cccc(NC(=O)[C@@H](N)CC(C)C)c1)O2 (stereo not given in full) | 100% | 80.6% | 95.5% | 99.9% | 101% | 95.1% | 101% | 97.3% | 94.1% | 116%
CCN(CC)c1ccc(/C=N/Nc2nc(-c3ccc(Br)cc3)cs2)c(O)c1 | 91.7% | 4.62% (active) | 53.4% | 95.9% | 64.9% | 99.7% | 91.5% | 52.3% | 91.7% | 54.5%
CC(=O)Oc1ccc(/C=C/C(=O)N[C@@H](Cc2ccccc2)C(O)C(=O)NCc2ccccc2)cc1OC(C)=O (stereo not given in full) | 90.5% | 77.1% | 87.4% | 72.7% | 104% | 68% | 100% | 71.2% | 90.8% | 85.3%
C#C[C@]1(O)CC[C@H]2[C@@H]3CC=C4c5sc(-c6ccc(O)c(O)c6)nc5CC[C@]4(C)[C@H]3CC[C@@]21C | -49.4% (active) | -51.3% (active) | -84% (active) | -77.8% (active) | -90.2% (active) | -76.7% (active) | -94.2% (active) | -93.2% (active) | -81.7% (active) | -87.7% (active)
COc1c(F)ccc(C(=O)Nc2ccc3nc(NC(=O)C4CCCN(S(=O)(=O)c5ccc(Cl)cc5)C4)sc3c2)c1F (stereo not given) | 93.4% | 59.2% | 90.5% | 81.1% | 8.75% (active) | 77.4% | 63.6% | 66.8% | 82.4% | 75.6%
CC(C)c1sc(NC(=O)c2cc(NC(=O)c3cc(NC(=O)c4cscn4)cn3C)cn2C)nc1C(=O)NCCCN(C)C | 16.4% | 8.89% (active) | -51.7% (active) | -33.3% (active) | -47.2% (active) | 16.3% | 58.7% | -33.6% (active) | 7.52% (active) | 45%
O=C(COc1ccc2c(c1)CCCC(=O)N2)NCc1ccccc1 | 113% | 43.4% | 95.6% | 82.4% | 93.2% | 97.5% | 90.8% | 87.3% | 98% | 83%
O=C(/C=C/c1ccc(O)c(O)c1)NC1CCOC1O (stereo not given) | 108% | 88.3% | 103% | 99.1% | 125% | 99.6% | 101% | 95.7% | 102% | 108%
Cc1ccc(C2CC(c3ccc(S(=O)(=O)NCCNc4nc(Nc5ccc(F)cc5)nc(N(C)C)n4)cc3)=Nc3c(N)nc(N)nc3N2)cc1 (stereo not given) | 76% | 8.57% (active) | 54.3% | 32.5% | 27.2% | 57.7% | 48% | -44% (active) | 75.4% | 41.5%
Cn1cc(-c2cc(N)n3nc(-c4cn(C)c5ccccc45)cc3n2)c2cc(Br)ccc21 | 27.7% | 0.853% (active) | -72.9% (active) | -41.2% (active) | -70.1% (active) | -47.3% (active) | -53.4% (active) | -72.3% (active) | -71% (active) | -74.4% (active)
Cn1cc(-c2cc3nc(-c4cn(C)c5ncc(Br)cc45)cc(N)n3n2)c2ccccc21 | 16.1% | -30% (active) | -85.2% (active) | -64.7% (active) | -74% (active) | 11.8% | -60.2% (active) | -90.2% (active) | -77.4% (active) | -72.6% (active)
C/C(=N\N=C1/C(=O)Nc2ccc(Cl)cc21)c1ccc2c(c1)Nc1ccccc1S2 | -56.3% (active) | 10% | -19.6% (active) | -2.47% (active) | -11.5% (active) | 35.7% | -27.4% (active) | 3.26% (active) | 10.1% | -20.8% (active)
Cc1cc(=O)oc2cc(OCCCOc3ccc(/C=C/C(=O)Nc4ccccc4N)cc3)ccc12 | 33.1% | 18.2% | 42% | -2.67% (active) | 49.5% | 21.9% | 27.4% | 1.75% (active) | 38.2% | 41.8%
